Assay outcomes deposited in PubChem BioAssay by National Center for Advancing Translational Sciences (NCATS).
RXFP1 agonist – agonists of human relaxin receptor RXFP1; HEK293T-RXFP1 cAMP TR-FRET, 30 min; response scale: percent of porcine relaxin response, buffer zero; Potency, µM (series often up to 57.5 µM), for inactives: at the highest dose activation, hits mostly activators; 370,000 tested, 0.3% active; Q9HBX9; active means well fitted activation curve with a large enough effect; inconclusive means small, poorly fitted or top-dose-only effect; further: potency means the concentration at half of the fitted maximal effect; on the % scale 0 is the no-effect control and ±100 the full control effect; nearly all actives have a fitted effect of over 60% in size
Target sequence (Q9HBX9 whole entry, looked up): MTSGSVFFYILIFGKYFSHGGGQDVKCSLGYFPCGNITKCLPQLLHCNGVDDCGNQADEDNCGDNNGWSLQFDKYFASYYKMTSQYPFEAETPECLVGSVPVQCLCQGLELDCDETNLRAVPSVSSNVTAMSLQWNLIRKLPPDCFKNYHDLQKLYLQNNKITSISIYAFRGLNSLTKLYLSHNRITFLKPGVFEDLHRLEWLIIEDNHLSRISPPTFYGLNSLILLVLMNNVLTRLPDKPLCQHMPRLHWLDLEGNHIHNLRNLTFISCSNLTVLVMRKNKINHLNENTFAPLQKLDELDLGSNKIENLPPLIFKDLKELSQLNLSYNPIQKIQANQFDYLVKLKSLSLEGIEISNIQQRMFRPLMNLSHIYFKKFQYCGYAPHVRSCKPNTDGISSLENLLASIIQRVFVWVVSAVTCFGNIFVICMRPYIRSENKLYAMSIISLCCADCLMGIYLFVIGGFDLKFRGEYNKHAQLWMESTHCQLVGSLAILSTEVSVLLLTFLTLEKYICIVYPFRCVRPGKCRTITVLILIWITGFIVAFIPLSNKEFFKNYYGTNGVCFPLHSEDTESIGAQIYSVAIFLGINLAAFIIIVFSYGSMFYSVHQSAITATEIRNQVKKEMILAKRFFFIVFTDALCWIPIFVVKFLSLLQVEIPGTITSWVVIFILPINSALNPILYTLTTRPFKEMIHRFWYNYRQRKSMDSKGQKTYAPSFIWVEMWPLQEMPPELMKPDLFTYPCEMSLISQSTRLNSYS
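HEK293 cells stably expressing RXFP1, treated 30 min at 37C with compounds plus PDE4 inhibitor Ro 20174; cAMP measured by HTRF TR-FRET. Normalized to buffer and 29 nM porcine relaxin; EC50 by Hill fit.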
gsp antag – antagonists of gsp mutant (McCune-Albright syndrome) | gsp-mutant cells, cAMP HTRF, 30 min | Potency, µM (top dose mostly 76.9 µM), without a hit: at the top dose activity change, negative = inhibition, usual class: inhibitors | 340,000 tested, 0.4% active | AID 624288; calls by dose curve; cell line not stated here;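 further: intracellular cAMP measured with PDE inhibitor Ro 20-1724 present during compound exposure; potency means the concentration at half of the fitted maximal effect; on the % scale 0 is the no-effect control and ±100 the full control effect; nearly all actives have a fitted effect of over 65% in size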
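Cells in G418 medium, seeded 16-24 h, 37C; buffer exchange to DPBS + 1 mM CaCl2, 0.5 mM MgCl2, 0.05% BSA; cpds in DMSO + […] (300 uM stock), 30 min 37C; HTRF cAMP detection.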
RXFP1 antagonist – antagonists of human relaxin receptor RXFP1 | Q9HBX9 | HEK293-RXFP1, relaxin-stimulated cAMP HTRF, 30 min; active compounds read low | activity change, negative = inhibition, % at 57.5 µM | 350,000 tested, 0.59% active | AID 1259400;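 active means activity change of -60% or lower, but not beyond a set lower limit; inconclusive means change between -60% and -40%, or beyond the set limit; inactive means change above -40%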; further: on the % scale 0 is the no-effect control and ±100 the full control effect
gsp agonist – gsp mutant agonism; gsp mutant cells, cAMP HTRF, 30 min; Potency, µM (highest dose often 76.9 µM), inactives show top-dose activation (cAMP increase), most hits filed as activators; 340,000 tested, 0.13% active; active means well fitted activation curve with a large enough effect; inconclusive means small, poorly fitted or top-dose-only effect, or another doubt; inactive means no such curve, though single readings can be large or run the other way; cell line not stated here;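 further: phosphodiesterase inhibitor Ro 20-1724 added with compounds to block cAMP breakdown; potency means the concentration at half of the fitted maximal effect; nearly all actives have a fitted effect of over 60% in size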
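Cells in DMEM/10% FBS with G418 were pretreated with compounds in DMSO plus […] (300 uM stock) for 30 min at 37C. cAMP was measured by HTRF (cAMP-d2 plus anti-cAMP antibody-K) after 30 min at room temperature.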
* marks the source's active call; other numbers are inactive results; ? = inconclusive; · = no result shown; + = active, no number; [ ] = remark or other dose. Compounds with a hit are over-represented: about 0.9% of the library has one in this group of screens.

SMILES	RXFP1 agonist	gsp antag	RXFP1 antagonist	gsp agonist
COc1ccccc1CCNC(=O)c1ccc(OC)c(OC2CCN(C(C)C)CC2)c1	0%	22%	-18	-5%[15.4 µM]
CC(=O)N(c1ccccc1C)C1CCCC1	3%	14%	-15	-3%[15.4 µM]
CCOC(=O)C(=O)/C(C#N)=C/Nc1ccc(F)cc1	0%	5%	0	12%
O=C(Nc1ccc(Cl)c(Cl)c1)Nc1nnc(-c2ccncc2)s1	5%	7%	-13	-4%[15.4 µM]
Cc1ccccc1-c1noc(-c2cc(C(C)C)[nH]n2)n1	-1%	·	-11	·
Cc1cc(C)n(-c2cc(C(C)(C)C)nc3c(-c4ccccc4)cnn23)n1	-1%	-27%	-80*	7%[15.4 µM]
Cc1ccc2c(c1)C(Cc1ccccc1F)C(=O)N2 (centres undefined)	-1%	·	-13	·
CC(=O)c1cccc(OCc2cc(C(=O)N3CCC(N4CCCCC4)CC3)no2)c1	0%	-3%	-81*	15%
CC(=O)c1cccc(OCc2cc(C(=O)N3CCSCC3)no2)c1	0%	7%	-8	-6%[15.4 µM]
Cc1ccc(S(=O)(=O)N(C)c2ccc(C(=O)Nc3ccccn3)cc2)cc1	0%	-28%	-25	-27%
O=C(NC(=S)Nc1ccc2oc(-c3ccncc3)nc2c1)c1ccccc1F	-2%	32µM*	6	0%
CCc1ccccc1NC(=O)CN(c1ccccc1)S(=O)(=O)c1ccsc1C(=O)OC	-1%	·	·	·
c1csc(-c2nnc(NC3CCCCC3)c3ccccc23)c1	-1%	40µM*	-27	-9%
CNC(=O)CN(CCN(CCN(CC(=O)[O-])CC(=O)NC)CC(=O)[O-])CC(=O)[O-].O.[Gd+3]	·	·	-11	·
N#Cc1nc(COc2ccccc2)oc1NCCN1CCOCC1	1%	-7%	-18	-6%[15.4 µM]
O=C1C=C(N2CCCCCC2)C2(CCCCC2)O1	-1%	-4%	-61*	8%
Oc1ccc(Nc2nc(-c3ccccc3)nc3ccccc23)cc1	-1%	-10%	-77*	5%[15.4 µM]
CCC(=O)Nc1cccc(NC(=O)CSc2nc3c(c(=O)n(C)c(=O)n3C)n2C)c1	?	4%	15	26%[15.4 µM]
CCN(CC)S(=O)(=O)c1ccc(C(=O)Nc2nnc(NC(=S)Nc3ccccc3)s2)cc1	0%	-5%	-85*	-6%[15.4 µM]
O=C(CCCSc1nc2ccccc2[nH]1)N1CCN(c2ccccc2)CC1	0%	-11%	-2	3%
CN(C)CCCNC(=S)NCC(c1ccc(Cl)cc1Cl)c1c[nH]c2ccccc12 (centres undefined)	2%	9%	-61*	12%[15.4 µM]
CC(C)(C)c1csc(NC(=O)c2ccccc2O)n1	0%	-23%	-35	-4%[15.4 µM]
Cc1ccc2c(c1)-c1cc(C)nn1C(c1cc(Br)ccc1O)N2 (centres undefined)	-3%	·	-114*	·
O=C(NNC(=O)c1ccc(Br)o1)c1ccc(NC(=O)c2ccccc2)cc1	2%	·	-16	13%[15.4 µM]
COc1ccc(OCc2nc3c4c(-c5ccccc5)c(-c5ccccc5)oc4ncn3n2)cc1	-2%	·	-8	·
SMILES	RXFP1 agonist	gsp antag	RXFP1 antagonist	gsp agonist
COc1ccc(Br)cc1CNC(=O)c1ccc2nc(C(C)C)oc2c1	0%	·	-17	·
Cc1ccc(C)c(N2CCN(C(=O)c3cc4c(C)nc5ccccc5c4o3)CC2)c1	0%	?	-5	23%
O=C(CSc1nnc2ccc3ccccc3n12)Nc1ccccc1Cl	18%	·	0	·
COc1ccc(NC(=O)Nc2nnc(-c3ccncc3)s2)cc1	1%	35µM*	-26	5%
O=C1N=c2ccccc2=C1c1sc(Nc2cccc(O)c2)nc1O	0%	?	-9	-61%
COc1ccc2c(c1)O[C@@H](c1cccc(C(F)(F)F)c1)[C@H](OC(=O)N[C@H]1CCCc3ccccc31)C2=O	0%	·	·	·
CCc1ccc(N(CC)C(=O)c2ccc3c(Cl)c4c(nc3c2)CCC4)cc1	2%	-29%	-76*	-33%
CCOc1cc(/C=C2\SC(=S)N(NS(=O)(=O)c3ccccc3)C2=O)ccc1O	-16%	25µM*	-18	-49%
CCCCNc1c(-c2cccc(-c3ccc(OC)cc3)c2)nc2cc(C)ccn12	·	32µM*	·	?
O=C(Nc1sc2c(c1C(=O)O)CCCCC2)c1ccccc1	1%	-27%	-22	?
N#CC1(c2ccc(F)cc2)CCC(=O)CC1	·	·	-9	·
CCOCCn1ccc2c(OCC(=O)Nc3cc(OC)ccc3OC)cccc2c1=O	2%	16µM*	-2	9%[15.4 µM]
Cc1cc(C)nc(N2CCC(C(=O)N3CCN(c4cc(Cl)ccc4C)CC3)CC2)n1	4%	28µM*	-20	?
COc1ccc(N2CCN(C(=O)c3nc4nc(C)cc(C)n4n3)CC2)cc1	2%	1%	-7	-1%[15.4 µM]
N=c1oc2cc(O)ccc2cc1C(=O)Nc1ccc(Cl)cc1	4%	40µM*	0	?
Cn1c(=O)c2c(ncn2CC(=O)OCC(=O)c2ccc(F)c(F)c2)n(C)c1=O	2%	5%	-20	-32%
Cn1cccc1/C=N/n1c(-c2ccc(C(C)(C)C)cc2)n[nH]c1=S	5%	-19%	-64*	-31%
COc1cc(/C=N/N2CCN(c3ccccc3)CC2)cc(OC)c1OC(C)=O	0%	32µM*	-1	-10%
O=c1c2[nH]c3ccc(Cl)cc3c2ncn1CCN1CCCCC1	1%	3%	-14	-4%
CCn1c(C)c(C)c2cc(C(=O)NCC(C)c3ccccc3)ccc21 (centres undefined)	2%	·	-24	·
CC(C)S(=O)(=O)c1csc(C(=O)Nc2ccc(F)cc2)c1N	3%	+	-6	-6%[15.4 µM]
Cc1ccc(CNC(=O)c2cccc(Nc3nc4ccccc4n4nnnc34)c2)cc1	20%	·	-17	·
Cc1cc(Cl)c(S(=O)(=O)NC2CCCC2)cc1OCC(=O)NC1CCCCC1	1%	28µM*	-9	-26%
Cc1ccc(CCNC(=O)c2ccc(CNS(=O)(=O)c3ccc(F)cc3)cc2)cc1	-1%	·	-71*	·
CCCc1cc(-c2n[nH]c(=S)n2-c2cccc(C)c2)cs1	1%	·	-31	-4%[15.4 µM]
SMILES	RXFP1 agonist	gsp antag	RXFP1 antagonist	gsp agonist
CCC1(c2ccccc2)SCC(c2ccccc2)=NC1=O (centres undefined)	·	-15%	-62*	3%
CCOC(=O)N1CCN(Cc2nc3cc(NC(=O)c4cccc(C)c4)ccc3n2C(C)C)CC1	-3%	·	-29	·
COc1ccc(NC(=O)Cn2c(C)cc3ccccc3c2=O)c(OC)c1	21%	·	-12	·
Cc1cc(C)cc(NC(=O)CCn2c(=S)[nH]c3ccccc3c2=O)c1	0%	-2%	-32	-4%
CCN1CCOC(=O)C1CC(=O)Nc1cccc(OC)c1 (centres undefined)	0%	·	2	·
CC(C)(C)OC(=O)N1CCC(c2c(C(=O)N3CCOCC3)cnn2-c2cccc(F)c2)CC1	-1%	·	-19	·
